# Results: the supplement of paper PMC6555819
# Legend:
# Assay in all cases: PBM binding z-score (relative to random genomic background probes); higher = stronger binding; sequences stand for … in GC…GCGATTGACAGCGTAGAATGAAGG
# [1] = system: FXR:RXRa (NR concentration 270 nM, RXRa partner concentration 90 nM)
# Summary of the method: (§1)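 Scanned fluorescence from custom Agilent 4×180K protein-binding microarrays was regression-normalized. Binding z-scores use random background probes as reference. Ligand-free nuclear receptor dimers were incubated on the arrays for 1 h and detected with antibodies against each partner (one per run).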
# [2] = system: LXRa:RXRa (NR concentration 270 nM, RXRa partner concentration 90 nM)
# Summary of the method: as §1
# [3] = system: LXRa homodimer (NR concentration 270 nM)
# Summary of the method: as §1
# [4] = system: LXRb:RXRa (NR concentration 270 nM, RXRa partner concentration 90 nM)
# Summary of the method: as §1
# [5] = system: LXRb homodimer (NR concentration 270 nM)
# Summary of the method: as §1
# [6] = system: PPARa:RXRa (NR concentration 270 nM, RXRa partner concentration 90 nM)
# Summary of the method: as §1
# [7] = system: PPARg:RXRa (NR concentration 180 nM, RXRa partner concentration 90 nM)
# Summary of the method: as §1
# [8] = system: PPARg:RXRa 270nM:90nM, anti-RXR (NR concentration 270 nM, RXRa partner concentration 90 nM)
# Summary of the method: as §1
# [9] = system: PPARg:RXRa 30nM:10nM, anti-RXR (NR concentration 30 nM, RXRa partner concentration 10 nM)
# Summary of the method: as §1
# [10] = system: PPARg:RXRa 90nM:30nM, anti-RXR (NR concentration 90 nM, RXRa partner concentration 30 nM)
# Summary of the method: as §1
# [11] = system: PPARg:RXRa DBDmut IVT, anti-RXR (DBD mutation: RXRa K156A/R161A, NR concentration 270 nM, RXRa partner concentration 90 nM)
# Summary of the method: as §1
# [12] = system: PPARg:RXRa IVT, anti-PPARg (NR concentration 270 nM, RXRa partner concentration 90 nM)
# Summary of the method: as §1
# [13] = system: PPARg DBDmut:RXRa IVT, anti-PPARg (DBD mutation: PPARg1 K132A/R137A, NR concentration 270 nM, RXRa partner concentration 90 nM)
# Summary of the method: as §1
# [14] = system: PPARg DBDmut IVT, anti-PPARg (DBD mutation: PPARg1 K132A/R137A, NR concentration 270 nM)
# Summary of the method: as §1
# [15] = system: PPARg homodimer (NR concentration 180 nM)
# Summary of the method: as §1
# [16] = system: PXR:RXRa (NR concentration 270 nM, RXRa partner concentration 90 nM)
# Summary of the method: as §1
# [17] = system: PXR homodimer (NR concentration 270 nM)
# Summary of the method: as §1
# [18] = system: RARa:RXR (NR concentration 270 nM, RXRa partner concentration 90 nM)
# Summary of the method: as §1
# [19] = system: RARa homodimer (NR concentration 270 nM)
# Summary of the method: as §1
# [20] = system: RARb:RXRa (NR concentration 270 nM, RXRa partner concentration 90 nM)
# Summary of the method: as §1
Sequence,PBM binding z-score [1],PBM binding z-score [2],PBM binding z-score [3],PBM binding z-score [4],PBM binding z-score [5],PBM binding z-score [6],PBM binding z-score [7],PBM binding z-score [8],PBM binding z-score [9],PBM binding z-score [10],PBM binding z-score [11],PBM binding z-score [12],PBM binding z-score [13],PBM binding z-score [14],PBM binding z-score [15],PBM binding z-score [16],PBM binding z-score [17],PBM binding z-score [18],PBM binding z-score [19],PBM binding z-score [20]
TCTGCTAAGTCAGTTGGTCAGCTAACGAGCTGCC,-0.309,-0.429,-0.729,-0.89,-0.474,-0.235,-1.04,0.263,1.09,0.712,0.523,0.0659,-0.684,-0.363,-1.05,-0.607,-0.707,-0.273,-1.36,0.0945
TCTATTAGTTGATTGGGGCAACCGAAACAGCGGA,1.22,0.791,0.363,1.23,1.1,1.17,0.235,1.91,3.65,2.85,2.23,1.52,0.999,1.72,0.142,0.811,0.783,1.14,1.31,1.03
CCTACTGGGCCAAAAAGGTCATTTATGCCGATAA,3.57,4.05,4.05,4.58,0.674,4.48,3.08,3.67,1.23,2.79,3.34,3.95,0.881,-0.177,3.37,4.67,3.36,4.88,1.02,3.7
ACTAGCAGGCCAAGGATCACTCAAGATTAGTCCG,-0.313,-0.212,-0.373,-0.592,-0.598,0.628,2.12,3.37,1.33,2.55,0.88,0.675,-0.388,-0.36,0.0853,-0.479,-0.469,-0.293,0.362,0.296
TCTTGTAGATCAATAGGAGGTTAAGAAAGATCGA,0.54,1.36,0.474,0.851,0.157,1.36,0.389,1.57,2.93,2.25,1.97,0.955,0.693,0.624,0.344,0.712,0.557,1.04,0.522,0.202
TAGGCTAGGTCATGCGGGCCAGTATAGTGTCGGC,3.97,2.69,0.422,1.26,0.000142,3.1,2.29,2.28,0.305,1.33,2.31,2.92,0.345,0.348,1.24,1.21,-0.485,2.05,0.442,3.84
ATATGTAGGTTACATCCGCGTCATTCAGGCTATG,0.387,1.31,0.198,0.733,0.789,3.15,4.94,3.92,1.86,3.52,7.33,7.28,2.01,1.99,0.907,0.229,0.0394,0.412,0.447,0.941
CTCGAAAGGTCGGTTGAGCTGAGTATACGGATAA,1.24,0.827,-0.605,0.855,-0.258,2,0.00937,0.523,-0.12,0.207,0.0426,0.318,-0.21,-0.532,0.0115,0.392,-0.439,0.834,0.167,2.58
CCTTCCGGGTCAAGGTTATAGCACGGGTGGTACG,5.06,3.34,0.142,2.85,0.13,4.95,5.1,5.24,2.15,4.32,2.99,4.69,0.688,0.0375,2.1,3.7,0.341,4.25,0.928,4.1
AGAACGAGGGCAATGAGTTGGTAGCACGGGTGGC,0.301,0.0909,-0.759,-0.443,-0.642,1.18,0.956,0.772,-0.238,0.196,3.11,2.58,0.246,-0.0657,-0.218,0.943,1.44,0.0918,-0.865,1.96
CGTCCAAGGTCATAGGAGGCCAGTGAAGACAGAT,7.24,5.75,1.07,4.34,0.536,5.51,4.37,5.03,1.54,3.73,2.81,3.75,0.813,0.508,2.54,5.33,1.53,4.52,0.617,5
CCTACTGGGCCAAAGGTCATTGCTTCCAATGCTC,4.94,5.17,4.85,4.86,0.985,6.51,11.3,9.77,10.1,11.1,5.34,6.61,-0.293,0.248,2.84,5.39,1.64,5.98,0.417,4.49
CAAACTAGGTCACGAAAGGTAAAAGTCGAATGAC,5.18,4.51,0.678,3,0.18,5.71,9.74,7.96,6.05,7.49,8.36,9.37,5.06,2.46,2.6,3.12,0.438,3.69,1.43,4.33
CGTCCAAGGTCAGCAGGTCAGTCAAAGCGACGTG,5.86,4.15,0.724,3.27,-0.456,4.84,4.14,4.59,0.878,3.11,2.82,3.69,0.0784,-0.246,3.64,3.71,0.514,4.81,0.95,5.08
